From PubChem BioAssay
FMDV inh: antivirals against foot and mouth disease virus | Potency, µM (doses to about 57.9 µM), hits mostly inhibitors | FMDV antiviral cell-based qHTS | 410,000 tested, 1.2% active | AID 1159524; calls by dose curve; tested in HEK293T cells; also: read-out not given here; nearly all actives have a fitted effect of over 45% in size
Marburg entry inh: inhibitors of Marburg virus binding or cell entry; Marburg virus pseudotyped entry inhibition, cell reporter; Potency, µM (series often up to 37.8 µM), actives largely listed as inhibitors; 300,000 tested, 1.8% active; calls by dose curve; tested in HEK293 cells
LASV entry inh: inhibitors of Lassa virus binding or cell entry; Potency, µM (titrated, usually from 37.9 µM), hits mostly inhibitors; Lassa virus pseudotype entry inhibition, cell reporter; 300,000 tested, 1.2% active; calls by dose curve; tested in HEK293 cells; also: nearly all actives have a fitted effect of over 50% in size
HCMV antiviral: human cytomegalovirus inhibition | AID 1259415 | activity change, negative = inhibition, % at 57.5 µM | 410,000 tested, 4.5% active | HFF cells, HCMV-luciferase reporter, 72 h; hits give low values; in the data active = activity change below about -60%; inconclusive = no clear call, values can overlap the other calls; inactive = above about -39%
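Steps: HFFs plated, 16 h 37C; compounds added; HCMV-luciferase added to MOI 1 PFU/cell; 72 h 37C; OneGlo reagent, 5 min room temperature; luminescence read, normalized to controls.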
Large screens that a line does not name were inactive; ! = not confirmed by another sample. Most compounds without a hit are left out; they make up all but 6.2% or so of the library.

O=C(NNc1nc(-c2ccccc2)cs1)c1cccs1	Marburg entry inh inconclusive, LASV entry inh inconclusive
Cc1cc(NCCN(C)C)n2nc(-c3cccs3)cc2n1	none
CCCCOc1ccccc1NC(=O)Cn1c(-c2nonc2N)nc2ccccc21	Marburg entry inh inconclusive, LASV entry inh inconclusive, HCMV antiviral -78
OCC1(Cc2ccccc2)CCN(Cc2cnc(-c3cccc4ccccc34)nc2)CC1	FMDV inh inconclusive, Marburg entry inh inconclusive
Cc1ccc(SCc2nc(N)nc(Nc3ccccc3C)n2)cc1C	HCMV antiviral -101 (no result: Marburg entry inh, LASV entry inh)
C=CCn1c(SCC(=O)c2cccs2)nc2sc(CC)cc2c1=O	FMDV inh 20µM, Marburg entry inh inconclusive, LASV entry inh inconclusive, HCMV antiviral inconclusive
Cc1cc(C(=O)OCc2nc3ccccc3s2)c(C)o1	none
O=C1CCCN2N=C(SCC(=O)Nc3cccc(C(F)(F)F)c3)SC2=N1	Marburg entry inh inconclusive, HCMV antiviral -86
COc1ccccc1N1CCN(C(=O)c2ccc(CS(=O)c3ccccc3C)o2)CC1 (stereo unspecified)	FMDV inh inconclusive, Marburg entry inh inconclusive, LASV entry inh inconclusive
CCN(CC)CCCNc1nc2ccccc2c2[nH]c3ccc(OC)cc3c12	Marburg entry inh inconclusive, LASV entry inh inconclusive, HCMV antiviral -93
O=C(CSCc1cnn(-c2ccccc2)c1-n1cccc1)NCc1cccc(Cl)c1	none
COc1ccc(-c2csc3ncnc(N4CCN(c5ccccc5)CC4)c23)cc1	FMDV inh 18µM, Marburg entry inh inconclusive, LASV entry inh inconclusive
Cc1c(C(=O)Nc2ccc3oc(-c4cccnc4)nc3c2)oc2ccccc12	LASV entry inh 18µM, HCMV antiviral -67
COc1ccc(/C=C/C(=O)OCC(=O)N2CC(=O)Nc3ccccc32)cc1S(=O)(=O)N1CCOCC1	LASV entry inh inconclusive
Cc1ccc(-n2c(Cl)c(Cl)nc(Cl)c2=O)cc1	FMDV inh 7.1µM, Marburg entry inh inconclusive, LASV entry inh 7.3µM (no result: HCMV antiviral)
C#Cc1cccc(C(=O)N(Cc2cccnc2)CC2CCCN(C3CCCCC3)C2)c1 (stereo unspecified)	HCMV antiviral -63.0 (no result: Marburg entry inh, LASV entry inh)
CSc1cccc(NS(=O)(=O)c2ccc3c(c2)CCN3C(C)=O)c1	HCMV antiviral -88 (no result: Marburg entry inh, LASV entry inh)
CSC1=C(C#N)C(=O)NC(c2ccc(Cl)cc2)S1 (stereo unspecified)	FMDV inh 20µM
Cc1ccc(S(=O)(=O)N(CC(O)CN2CCOCC2)c2cc(Cl)ccc2Cl)cc1 (stereo unspecified)	LASV entry inh inconclusive, HCMV antiviral inconclusive
Clc1ccc(CSc2nnc(Cn3cnc4ccccc43)o2)cc1	FMDV inh inconclusive, Marburg entry inh inconclusive, LASV entry inh inconclusive, HCMV antiviral -81
COc1cc(NC(C)CCCNC(C)C)c2ncccc2c1OC (stereo unspecified)	HCMV antiviral -82
Clc1ccc(Cn2nnc(-c3ccc(N4CCOCC4)cc3)n2)cc1	none (no result: FMDV inh)
Cc1ccc(S(=O)(=O)NC(CC(=O)N2CCOCC2)c2ccco2)cc1 (stereo unspecified)	none
COc1ccc(/C=C/C(=O)CCC(=O)O)cc1	none
O=C(CSc1nnc2n1CCCCC2)NCc1ccccc1	HCMV antiviral inconclusive (no result: Marburg entry inh, LASV entry inh)
CCC(=O)Nc1ccccc1-c1nc2ccccc2n(C(C)C(=O)Nc2ccc(OC)cc2)c1=O (stereo unspecified)	none
CCCN(CC(=O)Nc1ccccc1C)C(=O)c1ccc2ccccc2n1	Marburg entry inh inconclusive
COc1ccc(N2CCN(C(=O)C(OC(C)=O)c3ccccc3)CC2)cc1 (stereo unspecified)	none
COC(=O)c1ccc(-n2nnnc2SC)cc1	LASV entry inh inconclusive
CCOC(=O)[C@]12Cc3c(cc(OC)c(OC)c3OC)[C@H]1N(C1CCCCC1)C(=O)c1cc(OC)ccc12	FMDV inh 12.6µM, HCMV antiviral -99.3 (no result: Marburg entry inh, LASV entry inh)
Cn1ncc(Cl)c1C(=O)Nc1ccncc1	none
Cc1ccc(OCCOC(=O)Nc2ccccc2)cc1	HCMV antiviral -62.0
Cc1ccc(NC(=O)c2c(C)oc3ccc(O)c(CN4CCCCC4)c23)c(C)c1	Marburg entry inh inconclusive
COc1ccc(/C=C2\C(=O)ON=C2c2ccccc2)cc1	FMDV inh 35µM, Marburg entry inh inconclusive
OCCN1CCN(CC#CCn2c3ccccc3c3ccccc32)CC1	Marburg entry inh inconclusive, LASV entry inh inconclusive
Cc1cc(C)nc(Nc2ncc(O)n2-c2ccc(C)c(Cl)c2)n1	none
CN1C(=O)/C(=C/c2cccc([N+](=O)[O-])c2)C(=O)N1c1ccccc1	FMDV inh 32µM, LASV entry inh inconclusive
CC(=O)Nc1ccc(S(=O)(=O)NC2CCSc3ccccc32)cc1 (stereo unspecified)	Marburg entry inh 10µM, LASV entry inh inconclusive
O=C(Nc1cccc(Cl)c1)Nc1cc(S(=O)(=O)N2CCOCC2)ccc1N1CCCC1	FMDV inh inconclusive, Marburg entry inh inconclusive, LASV entry inh inconclusive, HCMV antiviral -79.5
COc1ccccc1OCCNC(=O)C1CC(=O)N(Cc2ccccc2)C1 (stereo unspecified)	none (no result: Marburg entry inh, LASV entry inh)
CC(=O)Cc1cc(O)c2ccccc2c1OC(=O)c1ccccc1	HCMV antiviral -73.3
Cc1cc(C)n(C(=O)COc2ccc(Cl)cc2Cl)n1	none (no result: FMDV inh)
O=C(NCC1CCCO1)c1cc2c([nH]c3ccccc32)c(-c2cccc(Br)c2)n1 (stereo unspecified)	FMDV inh inconclusive, HCMV antiviral -72 (no result: Marburg entry inh, LASV entry inh)
COc1ccccc1N1CCN(C(c2cc3ccc(C)cc3[nH]c2=O)c2nnnn2C2CCCC2)CC1 (stereo unspecified)	Marburg entry inh 13µM
COc1ccc(C(NC(=O)c2cccnc2)c2cc(Cl)c3cccnc3c2O)cc1OC (stereo unspecified)	FMDV inh inconclusive, Marburg entry inh 7.08µM, LASV entry inh 15.8µM, HCMV antiviral -97.2
O=C1C(=O)N(c2ccccc2)C(c2ccccc2[N+](=O)[O-])/C1=C(\O)c1ccccc1 (stereo unspecified)	none
CCOC(=O)c1cc2c(ccn2-c2ccc(F)cc2)n1CC(=O)N1CCN(C(=O)c2ccco2)CC1	LASV entry inh 9.2µM
CCCCNC(=O)CCSc1nc(-c2ccc3c(c2)OCO3)cc(C(F)(F)F)n1	none
C/C(CS(=O)(=O)c1ccc(Cl)c(Cl)c1)=N/NC(N)=S	HCMV antiviral -69.7
C[C@H](O)[C@@H]1CN2CCc3c([nH]c4ccc(-c5ccc6c(c5)OCO6)cc34)[C@@H]2C[C@@H]1N(C)C(=O)NC1CCCCC1	HCMV antiviral -86.2 (no result: Marburg entry inh, LASV entry inh)
CC(C)(C)n1nnnc1C(c1cccs1)N1CCN(c2ccccc2)CC1 (stereo unspecified)	LASV entry inh inconclusive
Cc1ccc(-c2csc(NC(=O)C[n+]3cc(-c4ccc(C)cc4)n4c3CCC4)n2)cc1	none
CSc1cccc(NS(=O)(=O)c2ccc(C(C)=O)cc2)c1	Marburg entry inh inconclusive, LASV entry inh inconclusive, HCMV antiviral -68
COc1ccc(-n2c(-c3ccco3)nc3c(cnn3-c3ccc(Cl)cc3)c2=O)cc1	Marburg entry inh inconclusive, LASV entry inh inconclusive, HCMV antiviral inconclusive
CC1O[C@@H](OC2CC(O)[C@@]3(CO)C4C(O)C[C@@]5(C)C(C6=CC(=O)OC6)CC[C@]5(O)C4CC[C@]3(O)C2)C(O)C(O)C1O (stereo partly specified)	none (no result: Marburg entry inh, LASV entry inh, HCMV antiviral)
O=c1c2cnn(-c3ccccc3)c2nc(-c2ccco2)n1-c1ccccc1	FMDV inh 14µM, Marburg entry inh inconclusive, LASV entry inh inconclusive, HCMV antiviral -71
CC1=Nc2cc(C(=O)NCc3ccccc3Cl)ccc2Sc2c(C)ccc(C)c21	Marburg entry inh inconclusive, LASV entry inh inconclusive, HCMV antiviral -90
CC(C)CNC(=S)N1CCN(C)CC1	none
CN(C)CC[C@H](c1ccc(Br)cc1)c1ccccn1	Marburg entry inh 8.9µM! (no result: FMDV inh, LASV entry inh, HCMV antiviral)
CC(C)Cn1c([N+](=O)[O-])nc2c1c(=O)[nH]c(=O)n2C	FMDV inh 28.2µM, Marburg entry inh inconclusive, LASV entry inh 7.08µM, HCMV antiviral -103.2
COc1ccc(CNCC(O)(c2ccccc2)c2ccc(Cl)cc2)cc1 (stereo unspecified)	Marburg entry inh inconclusive, HCMV antiviral inconclusive
